Experimental data as given in PubChem BioAssay (EPA / NIEHS).
“And” between values parts separate entries of the source, which are not always exact repeats. Equal values may be shown once. More than one record can exist for a structure, and the calls need not agree. The source made the active and inactive calls. Rule for the calls: active = hit-call score of the fitted dose curve at least 0.9, where 1 is the maximum; inactive = score below 0.9.

How the values were obtained:
[1] = read-out: Macrophage colony-stimulating factor (MCSF), CSF1 (gene 1435); assay: BSK_CASM3C_MCSF: BioMAP Diversity Plus: CASM3C Assay for Macrophage colony-stimulating factor (MCSF) Biomarker Activity (AID 2283044); conditions: primary human coronary artery smooth muscle cells; actives raise or lower the signal;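 note: M-CSF protein amount quantified by ELISA after 24 h exposure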
[2] = read-out: Low-density lipoprotein receptor (LDLR), LDLR (gene 3949); assay: BSK_CASM3C_LDLR: BioMAP Diversity Plus: CASM3C Assay for Low-density lipoprotein receptor (LDLR) Biomarker Activity (AID 2283045); conditions: primary human coronary artery smooth muscle cells; actives raise or lower the signal;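 note: LDLR protein level on the cell surface quantified by ELISA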
[3] = read-out: Monocyte Chemoattractant Protein-1 (MCP1), CCL2 (gene 6347); assay: BSK_CASM3C_MCP1: BioMAP Diversity Plus: CASM3C Assay for Monocyte Chemoattractant Protein-1 (MCP1) Biomarker Activity (AID 2283046); conditions: primary human coronary artery smooth muscle cells; actives raise or lower the signal;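 note: MCP-1 level quantified by ELISA 24 h after dosing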
[4] = BSK_CASM3C_Proliferation: Cell Proliferation Assessment in the BioMAP Diversity Plus: CASM3C Assay (AID 2283047); conditions: primary human coronary artery smooth muscle cells;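 note: sulforhodamine B total protein stain as relative cell number at 560 nm; sub-confluent cells exposed 48 h before staining; fitted both ways against DMSO so gain or loss of cell number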
[5] = read-out: Monokine induced gamma interferon (MIG), CXCL9 (gene 4283); assay: BSK_CASM3C_MIG: BioMAP Diversity Plus: CASM3C Assay for Monokine induced gamma interferon (MIG) Biomarker Activity (AID 2283048); conditions: primary human coronary artery smooth muscle cells; actives raise or lower the signal;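 note: MIG protein level measured by ELISA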
[6] = read-out: serum amyloid A (SAA), SAA1 (gene 6288); assay: BSK_CASM3C_SAA: BioMAP Diversity Plus: CASM3C Assay for serum amyloid A (SAA) Biomarker Activity (AID 2283049); conditions: primary human coronary artery smooth muscle cells; actives raise or lower the signal;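 note: SAA protein level quantified by ELISA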
[7] = BSK_CASM3C_SRB: Viability Assessment in the BioMAP Diversity Plus: CASM3C Assay (AID 2283050); conditions: primary human coronary artery smooth muscle cells;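 note: total protein by SRB staining as cytotoxicity measure in parallel cultures; cells exposed to compound for 24 h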
[8] = read-out: Thrombomodulin, THBD (gene 7056); assay: BSK_CASM3C_Thrombomodulin: BioMAP Diversity Plus: CASM3C Assay for Thrombomodulin Biomarker Activity (AID 2283051); conditions: primary human coronary artery smooth muscle cells; actives raise or lower the signal;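 note: thrombomodulin protein level measured by ELISA 24 h after dosing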
[9] = read-out: Tissue Factor, F3 (gene 2152); assay: BSK_CASM3C_TissueFactor: BioMAP Diversity Plus: CASM3C Assay for Tissue Factor Biomarker Activity (AID 2283052); conditions: primary human coronary artery smooth muscle cells; actives raise or lower the signal;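 note: cell surface tissue factor protein level read by ELISA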
[10] = read-out: Interferon-gamma inducible Protein 10 (IP10), CXCL10 (gene 3627); assay: BSK_hDFCGF_IP10: BioMAP Diversity Plus: hDFCGF Assay for Interferon-gamma inducible Protein 10 (IP10) Biomarker Activity (AID 2283053); conditions: primary human foreskin fibroblasts; actives raise or lower the signal
In short: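 Cells: human dermal foreskin fibroblasts. Exposure: 24 h post-dosing. Detection: IP-10 ELISA, with values expressed against DMSO controls and fitted in both directions.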

[11] = read-out: Urokinase-type plasminogen activator receptor (uPAR), PLAUR (gene 5329); assay: BSK_CASM3C_uPAR: BioMAP Diversity Plus: CASM3C Assay for Urokinase-type plasminogen activator receptor (uPAR) Biomarker Activity (AID 2283054); conditions: primary human coronary artery smooth muscle cells; actives raise or lower the signal;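 note: cell-surface uPAR protein level quantified by ELISA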
[12] = read-out: Vascular cell adhesion molecule 1 (VCAM1), VCAM1 (gene 7412); assay: BSK_CASM3C_VCAM1: BioMAP Diversity Plus: CASM3C Assay for Vascular cell adhesion molecule 1 (VCAM1) Biomarker Activity (AID 2283055); conditions: primary human coronary artery smooth muscle cells; actives raise or lower the signal;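 note: VCAM-1 protein level quantified by ELISA on the cells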
[13] = read-out: Collagen III, COL3A1 (gene 1281); assay: BSK_hDFCGF_CollagenIII: BioMAP Diversity Plus: hDFCGF Assay for Collagen III Biomarker Activity (AID 2283056); conditions: primary human foreskin fibroblasts; actives raise or lower the signal
In short: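 ELISA readout of Collagen III in human dermal (foreskin) fibroblasts, taken 24 h post-treatment. Gain or loss relative to DMSO vehicle fitted in both directions.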

[14] = read-out: Epidermal growth factor receptor (EGFR), EGFR (gene 1956); assay: BSK_hDFCGF_EGFR: BioMAP Diversity Plus: hDFCGF Assay for Epidermal growth factor receptor (EGFR) Biomarker Activity (AID 2283057); conditions: primary human foreskin fibroblasts; actives raise or lower the signal
In short: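 Dosing human primary skin fibroblasts, then measuring surface EGFR by ELISA at 24 h, gives the endpoint; gains and losses relative to DMSO were fitted in both directions.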

[15] = read-out: Interleukin-8 (IL8), CXCL8 (gene 3576); assay: BSK_hDFCGF_IL8: BioMAP Diversity Plus: hDFCGF Assay for Interleukin-8 (IL8) Biomarker Activity (AID 2283058); conditions: primary human foreskin fibroblasts; actives raise or lower the signal
In short: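 IL-8 levels read by ELISA at 24 hours after dosing human skin fibroblast cultures. Parallel SRB staining assessed overt cytotoxicity, and gain or loss of signal was fitted against DMSO control.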

[16] = BSK_hDFCGF_Proliferation: Cell Proliferation Assessment in the BioMAP Diversity Plus: hDFCGF Assay (AID 2283059); conditions: primary human foreskin fibroblasts;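 note: curves fitted for both rise and fall of signal versus DMSO baseline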
In short: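 Primary human foreskin fibroblasts, sub-confluent; […]; 10% TCA fix, 0.1% SRB stain, A560 total protein. Gain/loss fitted bidirectionally vs DMSO control.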

[17] = BSK_hDFCGF_SRB: Viability Assessment in the BioMAP Diversity Plus: hDFCGF Assay (AID 2283061); conditions: primary human foreskin fibroblasts;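 note: cells exposed to compound for 24 h before the read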
In short: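 Viability was read as total protein: after 10% TCA fixation, wells were stained with 0.1% sulforhodamine B and read at 560 nm. Primary human foreskin fibroblasts were dosed for 24 h, with bidirectional fitting versus DMSO.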

[18] = read-out: TIMP metallopeptidase inhibitor 1 (TIMP1), TIMP1 (gene 7076); assay: BSK_hDFCGF_TIMP1: BioMAP Diversity Plus: hDFCGF Assay for TIMP metallopeptidase inhibitor 1 (TIMP1) Biomarker Activity (AID 2283062); conditions: primary human foreskin fibroblasts; actives raise or lower the signal
In short: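 TIMP-1 measured by ELISA 24 h after chemical dosing of primary human skin fibroblasts, with gain or loss fitted relative to DMSO. Parallel SRB staining (560 nm) monitored overt cytotoxicity.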

[19] = read-out: Monokine induced gamma interferon (MIG), CXCL9 (gene 4283); assay: BSK_hDFCGF_MIG: BioMAP Diversity Plus: hDFCGF Assay for Monokine induced gamma interferon (MIG) Biomarker Activity (AID 2283063); conditions: primary human foreskin fibroblasts; actives raise or lower the signal
In short: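 Human primary foreskin fibroblasts in the hDFCGF system, exposed to test chemical for 24 h; MIG measured by ELISA. Bidirectional curve fitting against DMSO negative control as activity baseline.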

[20] = read-out: Macrophage colony-stimulating factor (MCSF), CSF1 (gene 1435); assay: BSK_hDFCGF_MCSF: BioMAP Diversity Plus: hDFCGF Assay for Macrophage colony-stimulating factor (MCSF) Biomarker Activity (AID 2283060); conditions: primary human foreskin fibroblasts; actives raise or lower the signal
In short: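 M-CSF levels read by ELISA at 24 h post-dosing in human skin fibroblasts. Parallel cultures stained with SRB assessed cytotoxicity at the same time point; response fitted in both directions against the DMSO baseline.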

Measured: AC50

CN(C)C(=O)Nc1ccc(Cl)cc1
not listed: [20]
inactive: all other assays above

N#CC(Br)Br
inactive: all assays above

[As]#[In]
inactive: all assays above

Brc1ccc(Oc2ccccc2)cc1
not listed: [20]
inactive: all other assays above

Nc1ccc([N+](=O)[O-])cc1
active: [16] 20 µM
inactive: all other assays above

c1ccc2c(c1)-c1cccc3cccc-2c13
active: [13] 16.4 µM | [16] 23.7 µM
not listed: [20]
inactive: all other assays above

CNC(=O)Oc1cccc2c1OC(C)(C)C2
inactive: all assays above

C[N+](C)(C)CC1CO1 (configuration not stated)
inactive: all assays above

CO[C@@H]1[C@H](OC(=O)NC(=O)CCl)CC[C@]2(CO2)[C@H]1[C@@]1(C)O[C@@H]1CC=C(C)C
inactive: [1] | [2] | [3] | [5] | [6] | [7] | [8] | [9] | [11]
active: [4] 1.99 µM | [10] 5.48 µM | [12] 6.2 µM | [13] 2.63 µM | [14] 9.51 µM | [15] 11.5 µM | [16] 2.28 µM | [20] 6.58 µM | [17] 9.25 µM | [18] 5.82 µM | [19] 8.35 µM

C1=Cc2cccc3cccc1c23
inactive: all assays above

CCNS(=O)(=O)C(F)(F)C(F)(F)C(F)(F)C(F)(F)C(F)(F)C(F)(F)C(F)(F)C(F)(F)F
inactive: [1] | [2] | [3] | [4] | [5] | [6] | [7] | [8] | [9] | [11] | [14] | [15] | [18]
active: [8] 24.6 µM | [12] 9.52 µM and 11.7 µM and 5.95 µM | [13] 5.82 µM and 18.6 µM and 22 µM | [14] 31.3 µM and 48.5 µM | [15] 55.1 µM and 46.4 µM | [16] 17.5 µM and 14.4 µM and 19.4 µM | [17] 28.8 µM and 44.8 µM and 47.8 µM | [18] 47.2 µM and 53.5 µM | [19] 19.3 µM and 28.3 µM and 36 µM

Nc1ccc(Oc2ccc(N)cc2)cc1
active: [16] 4.11 µM
inactive: all other assays above

COP(=S)(OC)SCN1C(=O)c2ccccc2C1=O
inactive: all assays above

CCN(CC)CCO
inactive: all assays above

O=P(OCCCl)(OCCCl)OCCCl
inactive: all assays above

Clc1ccc(Cl)c(Cl)c1
inactive: all assays above

c1ccc(N=Nc2ccccc2)cc1
not listed: [20]
inactive: all other assays above

CC(C)(C)C(O)(CCc1ccc(Cl)cc1)Cn1cncn1 (configuration not stated)
active: [16] 0.299 µM
inactive: all other assays above

O=C(Oc1ccc(Br)cc1)N1CCN2CCC1CC2
not listed: [20]
inactive: all other assays above

OCCCl
not listed: [20]
inactive: all other assays above

CCCSC(=O)N(CCC)CCC
inactive: all assays above

c1ccc2c(c1)oc1ccccc12
not listed: [18]
inactive: all other assays above

ClCCOCCCl
not listed: [20]
inactive: all other assays above

Cc1ccc(N=C=O)cc1N=C=O
active: [4] 20 µM
inactive: all other assays above

Nc1ccc(N=Nc2ccccc2)cc1
active: [10] 29.3 µM | [11] 3.9 µM | [13] 20 µM | [16] 8 µM
not listed: [20]
inactive: all other assays above

CCCCCCCCn1sccc1=O
inactive: [14]
active: [1] 10.8 µM | [2] 12.8 µM | [3] 15 µM | [4] 1.28 µM | [5] 9.51 µM | [6] 17.2 µM | [7] 14.7 µM | [8] 35.8 µM | [9] 14.2 µM | [10] 0.626 µM | [11] 11.5 µM | [12] 9.3 µM | [13] 2.42 µM | [15] 1.62 µM | [16] 0.405 µM | [17] 1.73 µM | [18] 2.09 µM | [19] 0.949 µM

Clc1ccccc1Cl
inactive: all assays above
